Rab9 promoter act: qHTS Assay for Rab9 Promoter Activators | hit rate 2.8% among 320,000 | Potency, µM (highest dose often 9.22 µM), inactives show at the highest dose activation, negative = inhibition, most hits filed as activators | Huh7 Rab9 promoter-luciferase reporter, luminescence, 24 h | AID 485297, 2010; further: % of control where 0% means no effect; nearly all actives have a fitted effect of over 60% in size
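Luminescence from Amplite-detected luciferase (10 minutes, ambient) reports Rab9 promoter activation. Before that, stable Rab9-luciferase Huh7 cells (1500/well, reduced-serum OP-MEM I plus 10% FBS) were exposed to compound for 24 hours at 37C.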
ELG1 DNA repair: qHTS screen for small molecules that inhibit ELG1-dependent DNA repair in human embryonic kidney (HEK293T) cells expressing luciferase-tagged ELG1; HEK293T ELG1-luciferase reporter, luminescence, 16 h; DNA damage induced by 5-fluorouridine; Potency, µM (series often up to 46.1 µM), for inactives: at the highest dose activity change, negative = inhibition, actives largely listed as inhibitors; hit rate 2.3% among 330,000; AID 504467, 2011; further: on the % scale 0 is the no-effect control and ±100 the full control effect; nearly all actives have a fitted effect of over 55% in size
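Overnight (16 hr) co-exposure of 2,000 cells/well to 5-fluorouridine and compound at 37 °C preceded detection. Luciferase was quantified via ONE-Glo luminescence; loss of signal denotes inhibition.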
NPC1 promoter act: qHTS Assay for NPC1 Promoter Activators; Potency, µM (series often up to 9.22 µM), inactives show at the highest dose activation, actives largely listed as activators; Huh7 NPC1 promoter luciferase reporter, 24 h; hit rate 2.4% among 320,000; further: % of control where 0% means no effect; nearly all actives have a fitted effect of over 60% in size
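Quantitative HTS used a cell-based reporter: Huh7 cells stably bearing the NPC1 promoter upstream of luciferase were treated with compounds for 24 h, and promoter activation was read as luminescence.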
SMN2 splice enh: qHTS Assay for Enhancers of SMN2 Splice Variant Expression | HEK293 SMN2-luciferase splicing reporter, luminescence, 30-36 h | Potency, µM (top dose mostly 46.1 µM), for the others: at the highest dose activity change, positive = activation, most hits filed as activators | hit rate 2.8% among 210,000 | AID 1458, 2008; further: % of control where 0% means no effect; nearly all actives have a fitted effect of over 55% in size
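qHTS luciferase splicing reporter: luminescence rises when SMN2 exon 7 is included in transfected HEK293 cells. Compound exposure lasted 30-36 h at 37C, with 4.5 mM final sodium butyrate as control, followed by a ONE-Glo read.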
ELG1 genotoxic: qHTS screen for small molecules that induce genotoxicity in human embryonic kidney (HEK293T) cells expressing luciferase-tagged ELG1; hit rate 1.3% among 330,000; AID 504466, 2011; HEK293T ELG1-luciferase reporter, luminescence, 16 h; Potency, µM (highest dose often 46 µM), for inactives: at the highest dose activity change, positive = activation, actives largely listed as activators; further: % of control where 0% means no effect; nearly all actives have a fitted effect of over 60% in size
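Screening used a luciferase reporter fused to human ELG1 in HEK293T cells. Luminescence was read on a CCD plate imager after 16 hr exposure and 30 min ONE-Glo incubation.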
FLuc modulator: qHTS profiling assay for firefly luciferase inhibitor/activator using purifed enzyme and Km concentrations of substrates (counterscreen for miR-21 project). Luciferin 4-monooxygenase (Photinus pyralis), P08659. purified FLuc, Km substrates, luminescence inhibition. Potency, µM (top dose mostly 57.5 µM), without a hit: top-dose activity change, negative = inhibition, most hits filed as inhibitors. hit rate 6.9% among 360,000. AID 588342, 2011;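 further: plate controls were vehicle for no effect and reference inhibitor for full effect; nearly all actives have a fitted effect of over 55% in size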
Target sequence (P08659 whole entry, looked up): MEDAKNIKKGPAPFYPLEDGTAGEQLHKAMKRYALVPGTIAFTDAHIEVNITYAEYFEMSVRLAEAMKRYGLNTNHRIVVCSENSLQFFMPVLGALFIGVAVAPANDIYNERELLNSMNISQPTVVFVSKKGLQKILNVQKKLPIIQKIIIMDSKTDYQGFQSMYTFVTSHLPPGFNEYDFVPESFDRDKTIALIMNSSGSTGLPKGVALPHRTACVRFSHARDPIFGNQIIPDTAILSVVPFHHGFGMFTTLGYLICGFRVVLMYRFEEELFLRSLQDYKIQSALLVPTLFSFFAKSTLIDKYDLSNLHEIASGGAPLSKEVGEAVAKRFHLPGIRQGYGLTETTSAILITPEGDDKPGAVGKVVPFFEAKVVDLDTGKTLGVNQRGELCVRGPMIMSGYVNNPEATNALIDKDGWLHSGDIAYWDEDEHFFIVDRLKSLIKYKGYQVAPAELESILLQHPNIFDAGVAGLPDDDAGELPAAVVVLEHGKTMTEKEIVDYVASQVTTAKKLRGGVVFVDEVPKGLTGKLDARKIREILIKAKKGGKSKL
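Purified P. pyralis luciferase (10nM final) with 10uM D-luciferin and 10uM ATP (Km levels) in 50mM Tris acetate pH 7.5, 10mM Mg acetate, 0.01% Tween-20, 0.05% BSA; qHTS 6-point titration, ~60 µM downward; luminescence read.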
Starred values were filed as active, the others as inactive; ? = inconclusive; . = no result shown; [ ] = remark or other dose. Hits are enriched below; roughly 9.4% of the tested compounds scored in any of these assays. The call rests on the fitted dose curve; in most records, active means well fitted curve in the direction sought with a large enough effect; inconclusive means small, poorly fitted or top-dose-only effect, or another doubt; inactive means no such curve, though single readings can be large; an effect the other way counts as inactive or inconclusive. Potency means the concentration at half of the fitted maximal effect.

SMILES | Rab9 promoter act | ELG1 DNA repair | NPC1 promoter act | SMN2 splice enh | ELG1 genotoxic | FLuc modulator
COc1ccc(-c2csc(NC(=O)c3cccc(N4C(=O)CCC4=O)c3)n2)cc1OC | -5% | ? | -2% | . | 0% | 15µM*
Cc1nc(-c2ccc(C(=O)Nc3ccc(F)cc3)cc2)cs1 | ? | ? | ? | 8% | 21µM* | 0.76µM*
COc1ccc(-c2cc(C(=O)Nc3ccc(S(=O)(=O)Nc4onc(C)c4C)cc3)c3ccccc3n2)cc1 | -3% | ? | 2% | . | 2% | 9.5µM*
O=C(NCc1ccccc1Cl)C1CCCN(C(=O)c2cnn(-c3ccc(F)cc3)c2-n2cccc2)C1 (centres undefined) | . | . | . | . | . | -4%
Cc1cc(OCCCn2c(CCNC(=O)C3CCCCC3)nc3ccccc32)ccc1Cl | . | . | . | -4% | . | ?
O=C(CSc1nc(-c2ccco2)cc(C(F)(F)F)n1)Nc1ccc(C(=O)N2CCCCC2)cc1 | -31% | 4.6µM* | -14% | -59% | -7% | -4%
COc1ccc(NC(=O)CN(c2ccccc2OC)S(C)(=O)=O)c(OC)c1 | . | . | . | 3% | . | -3%
COc1cc(C2CC(=O)Nc3ccccc3S2)cc(OC)c1OC (centres undefined) | -6% | 10µM* | -2% | 7% | -26% | 4%
Cc1nc(-c2cccc(NC(=O)c3ccc(-n4cccn4)cc3)c2)cs1 | -7% | ? | -1% | . | -3% | 6.7µM*
O=C(Oc1ccc(Cl)cc1)c1ccc2nccnc2c1 | 0% | -8% | -2% | 1% | 3% | 3.8µM*
O=C(c1ccco1)N1CCN(CCOCCOc2cccc3ccccc23)CC1 | 1% | ? | 3% | -2% | -9% | 0%
CCc1nnc(NC(=O)c2ccc(-c3ccccc3Cl)o2)s1 | ? | ? | 30% | 5% | 21µM* | ?
CSc1ccccc1OCc1cc(C(=O)NC2CCOC(C)(C)C2)no1 (centres undefined) | -3% | 1% | -4% | . | -3% | 2%
COc1cccc(Cn2cc(C(=O)c3ccc(Cl)cc3)c(=O)c3ccccc32)c1 | . | . | . | -2% | . | 2%
Cc1ccc(NC(=S)N=Nc2c(O)n(C)c3ccc(S(=O)(=O)N4CCOCC4)cc23)cc1C | -17% | 11% | -11% | -47% | -5% | 5%
O=C(COC(=O)CNS(=O)(=O)c1ccc(F)c(F)c1F)NCCc1ccccc1 | ? | ? | ? | . | ? | 5.4µM*
COc1ccc(C(=O)c2c3ccccc3[n+]([O-])n2Cc2ccc(C(N)=O)cc2)cc1 | -1% | 25% | -3% | . | 6% | ?
Cc1ccc2nc(CSc3nnc(NC(=O)C(C)C)s3)cc(=O)n2c1 | . | . | . | . | . | 3%
O=C(CC1C(=O)N(c2ccc(F)cc2)C(=O)N1Cc1ccc2c(c1)OCO2)Nc1ccc(Cl)cc1 (centres undefined) | . | . | . | 8% | . | ?
C[C@H](CO)N1C[C@H](C)[C@@H](CN(C)S(=O)(=O)c2cccs2)Oc2ccc(NS(=O)(=O)c3ccc(F)cc3)cc2C1=O | . | 6.5µM* | . | . | 1% | .
COc1ccc(NC(=O)c2ocnc2C)cc1OC | 5% | ? | 1% | 14% | 0% | -15%
CCN(c1ccc(NC(=O)CN2C(=O)NC3(CCOc4ccccc43)C2=O)cc1)C(C)C (centres undefined) | -2% | 0% | -3% | -9% | 1% | 17µM*
O=C(Cc1ccc(Br)cc1)N1CCc2ccccc2C1 | ? | ? | ? | . | ? | 17µM*
COc1cccc(-c2nc3ccccc3s2)c1O | ? | ? | ? | 7.1µM* | 1.5µM* | 0.34µM*
O=C(Nc1ccc(F)cc1)c1ccc(S(=O)(=O)N2CCOCC2)o1 | -4% | 16µM* | 3% | . | -6% | 3%
SMILES | Rab9 promoter act | ELG1 DNA repair | NPC1 promoter act | SMN2 splice enh | ELG1 genotoxic | FLuc modulator
O=C(O)c1c2c(nc3ccccc13)/C(=C/c1ccc(O)cc1)CC2 | ? | ? | ? | -53% | -4% | 0.54µM*
Cc1csc2ncc(C(=O)Nc3ccc4c(c3)OCCO4)c(=O)n12 | 2.2µM* | ? | ? | 4.5µM* | 2.3µM* | ?
COc1ccc(Nc2cc(C)c3cc(NC(=O)c4cc(OC)cc(OC)c4)ccc3n2)cc1 | . | . | . | . | . | -3%
CC(C)CN(/C=N/c1sc2c(c1C#N)CCCCC2)CC(C)C | 16% | 3% | 5% | -11% | 2% | -12%
O=C(Nc1nc2c(s1)CN(Cc1ccccc1)CC2)C1CCC1 | 4.5µM* | ? | ? | ? | ? | 24µM*
COC(=O)c1c(NC(=O)CN2CCN(C(=O)c3ccco3)CC2)c2cc(C)ccc2n1C | 12% | 21µM* | -3% | -24% | -12% | 3%
CCc1ccc(NC(=O)Cn2ncc3c(C)n(Cc4cccc(Cl)c4)c(C)c3c2=O)cc1 | . | . | . | -1% | . | -7%
N/C(=N\OC(=O)c1cccc(F)c1)c1ccccc1 | 26% | ? | 17% | 2% | ? | 0.67µM*
CCN(CC(=O)Nc1ccc2c(c1)OCCO2)C(=O)/C=C/c1cccc(C(F)(F)F)c1 | . | -7% | . | . | -3% | .
Cc1ccc2oc3c(c(=O)c2c1)C(c1ccccc1F)N(CCCN1CCOCC1)C3=O (centres undefined) | . | . | . | ? | . | 2%
Cc1ccsc1C(=O)OCC(=O)NCCNC(=O)COC(=O)c1sccc1C | -1% | 23% | -1% | . | 7% | -1%
CCN(C(=O)Cn1nnc2sc3c(c2c1=O)CCC(C(C)(C)C)C3)c1cccc(C)c1 (centres undefined) | . | . | . | -6% | . | -1%
NC(=O)/C(N=Nc1ccccc1)=N/Nc1ccccc1 | -1% | 22% | 1% | . | 11% | -10%
O=C1c2c(O)ccc(O)c2C(=O)c2c(NCCNCCO)ccc(NCCNCCO)c21 | -44%[46.1 µM] | 11µM* | -35%[46.1 µM] | -94% | -59% | 19µM*
Cc1cccc(C(=O)Nc2cccc(C(=O)N/N=C/c3ccccn3)c2)c1 | -5% | -15% | 0% | . | 0% | 19µM*
Cc1cccc(NC(=O)Nc2ccc(Br)cc2)n1 | ? | ? | 29% | 20% | 7% | -19%
CC(=O)c1sc(N/N=C\c2ccc(N(C)C)cc2)nc1C | 2.5µM* | ? | 1.3µM* | . | 4.6µM* | 1.3µM*
CCn1ccc2c(OCC(=O)Nc3ccc(C)c(Cl)c3)cccc2c1=O | . | . | . | . | . | -2%
COCCN1Cc2cc3cc(C)ccc3nc2SC1=Nc1cccc(OC)c1 | 0% | ? | 0% | -15% | -2% | -8%
COc1ccc(-n2c(/C=C/c3ccccc3F)nc3cc(OC)c(OC)cc3c2=O)cc1Cl | . | . | . | . | . | 1%
Cc1cccc(-n2cnc(C(=O)NC3CCCCCC3)c2)n1 | 3.5µM* | ? | 2.5µM* | ? | ? | 15µM*
Cc1cccc(NC(=O)Cn2c(=O)n(CCCCCC(=O)NCc3ccccc3)c(=O)c3sccc32)c1 | . | . | . | -22% | . | -2%
